Screening results as filed in PubChem BioAssay.
PKM2 act = increases activity of human pyruvate kinase M2. purified PKM2, Kinase-Glo ATP luminescence, activation; response scale: 0% is enzyme alone, no compound. hit rate 0.34% among 260,000. Potency, µM (titrated, usually from 57.5 µM), for inactives: at the top dose activation, most hits filed as activators; note: % is set by controls: 0 for no effect and ±100 for the full control effect; nearly all actives have a fitted effect of over 55% in size
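Kinase-Glo luminescence reports ATP generated from ADP (0.1 mM) and PEP (0.5 mM) by purified hPK-M2 after 1 h at room temperature, pH 7.2 imidazole buffer; intermediate enzyme activity allows detecting inhibitors and activators.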
VDR inhibitor = blocks the human vitamin D receptor. VDR-SRC2-3 peptide fluorescence polarization, 2 h. P11473. Potency, µM, for inactives: max response, negative = inhibition, most hits filed as inhibitors. hit rate 0.93% among 400,000; note: % is set by controls: 0 for no effect and ±100 for the full control effect
Target sequence (P11473 whole entry, looked up): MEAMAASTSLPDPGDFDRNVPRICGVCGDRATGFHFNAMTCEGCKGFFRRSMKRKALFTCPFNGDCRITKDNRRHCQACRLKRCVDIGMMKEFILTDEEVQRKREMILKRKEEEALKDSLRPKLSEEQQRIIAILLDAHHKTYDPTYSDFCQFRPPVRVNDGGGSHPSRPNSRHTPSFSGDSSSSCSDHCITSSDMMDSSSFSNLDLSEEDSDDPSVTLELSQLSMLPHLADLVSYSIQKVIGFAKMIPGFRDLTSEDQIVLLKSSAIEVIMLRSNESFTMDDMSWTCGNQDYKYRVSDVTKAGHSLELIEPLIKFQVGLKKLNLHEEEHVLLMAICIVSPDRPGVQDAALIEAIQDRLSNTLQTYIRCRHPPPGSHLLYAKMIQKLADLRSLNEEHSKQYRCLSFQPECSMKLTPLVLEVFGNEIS
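VDR–SRC2-3 interaction, FP format. Cmpds 23 nl via pintool, brief spin, 2 h ambient incubation.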
Mito fusion yeast = mitochondrial division inhibition or fusion activation; S. cerevisiae fusion-defective mutant growth rescue, CellTiterGlo 48 h; Potency, µM (titrated, usually from 46.1 µM), for the others: top-dose growth rescue (activation), hits mostly activators; hit rate 0.23% among 320,000; note: % of control where 0% means no effect; nearly all actives have a fitted effect of over 45% in size
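Compounds are tested for their ability to restore growth of mitochondrial fusion-defective yeast strains at non-permissive 37C in YPEG medium over 48 hours. Viability is quantified by luciferase luminescence.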
PLK1 PBD block = PLK1 (human) polo-box domain binding inhibition; AID 720504; Potency, µM, for the others: max response, negative = inhibition, most hits filed as inhibitors; hit rate 2.8% among 360,000; P53350; Plk1 PBD binding of FITC phosphopeptide, fluorescence polarization; note: series mostly up to about 57 µM; % is set by controls: 0 for no effect and ±100 for the full control effect; nearly all actives have a fitted effect of over 65% in size
GCN5L2 inh = GCN5L2 (KAT2A) acetyltransferase inhibition. Potency, µM (titrated, usually from 58.9 µM), without a hit: top-dose activity change, negative = inhibition, usual class: inhibitors. hit rate 0.21% among 390,000. GCN5L2 HAT assay, ThioGlo1 CoA-SH fluorescence. Q92830. AID 504327; note: % is set by controls: 0 for no effect and ±100 for the full control effect
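Compounds, pin-transferred from DMSO stocks, meet 20nM GCN5L2 for 15 min before the reaction begins with H3(1-25) peptide (75uM) and acetyl-CoA (70uM). Thiol-reactive ThioGlo1 reports CoA release over 20 min at room temperature.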
GLS inh = glutaminase GLS (human) inhibition; O94925; GLS enzymatic activity, qHTS titration; Potency, µM (doses to about 45.5 µM), for the others: top-dose activity change, negative = inhibition, actives largely listed as inhibitors; hit rate 0.21% among 410,000; note: % is set by controls: 0 for no effect and ±100 for the full control effect
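Enzyme dispensed in phosphate buffer (45 mM, pH 8.2, 0.02% Tween-20), compounds pinned in, then 1 mM L-glutamine solution and the glutamate oxidase–HRP–Amplex Red mix added; fluorescence read immediately and again after 30 min at room temperature.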
* = called active by the depositor; ? = inconclusive; / = no result given; ! = not active in a repeat. A selection: hits, their analogues and other compounds. The true share with any hit is near 3.4%. Calls come from the whole dose curve; as a rule, active = well fitted curve in the direction sought with a large enough effect; inconclusive = small, poorly fitted or top-dose-only effect, or another doubt; inactive = no such curve, though single readings can be large; an effect the other way counts as inactive or inconclusive. Potency is the fitted concentration of half-maximal effect.

SMILES	PKM2 act	VDR inhibitor	Mito fusion yeast	PLK1 PBD block	GCN5L2 inh	GLS inh
COc1ccc(-c2n[nH]c(=S)n2N)c(OC)c1	2%	0%	1%	8.4µM*	-5%	-16%
COc1ccc(CNc2nc(N)nc3nc[nH]c23)cc1	/	12%	/	/	/	/
CC1=C(/C=C/C(C)=C/C=C/C(C)=C\C(=O)O)C(C)(C)CCC1	/	50µM*!	8%	?	-4%	2%
COc1ccc(-c2nc(S(=O)(=O)c3ccc(C)cc3)c(N3CCCCC3)o2)cc1	/	89µM*	/	/	-7%	-7%
CCOC(=O)c1sc(=S)n(-c2ccccc2OC)c1N	-12%	-29%	8%	21µM*	-6%	-11%
COc1ccc(NC(=O)COC(=O)c2ccco2)c([N+](=O)[O-])c1	4%	-5%	-14%	27µM*	-2%	52%
CCOC(=O)c1nc(S(C)(=O)=O)ncc1N1CCOCC1	-4%	2%	0%	-2%	-5%	-1%
COc1cccc(CNS(=O)(=O)c2c(C)[nH]c(C)c2C(=O)N2CCCCC2)c1	-4%	?	1%	30µM*	-6%	21%
CSCCC(NC(=O)OCc1ccccc1)C(=O)O (stereo not given)	-16%	-2%	0%	-9%	-2%	5%
CC(C)=NNc1nc(-c2ccccc2)c(C)s1	-2%	-16%	-11%	21µM*	-7%	-5%
CC1=NN(Cc2ccccc2)C(=O)C1C(c1ccncc1)C(C#N)C#N (stereo not given)	-5%	-7%	-4%	?	-9%	3%
CC(=O)c1c(C)[nH]c(C(=O)Nc2cccc(S(=O)(=O)N(C)C)c2)c1C	?	5%	1%	3%	-15%	-8%
Cc1cc(C)cc(OC(C)C(=O)NCCCn2ccnc2)c1 (stereo not given)	/	-5%	-5%	-13%	-5%	21%
N#Cc1c(-c2ccccc2)cc(-c2ccccc2)nc1SCC(O)CS(=O)(=O)Cc1ccc(Cl)cc1 (stereo not given)	/	28µM*	/	/	?	1%
CC(C)OCCCN1C(=O)c2[nH]nc(-c3ccccc3O)c2C1c1ccc(OCc2ccccc2)cc1 (stereo not given)	/	10%	/	/	-21%	6%
CS(=O)(=O)c1ccc(Cn2c3c(c4cc(F)cc(F)c42)CCC[C@H]3CC(=O)O)cc1	/	25µM*	/	/	-16%	/
O=C(CSc1nc2[nH]c(=O)cc(O)c2s1)Nc1nncs1	/	-15%	/	30µM*	/	0%
O=C1CC(c2ccco2)CC2=C1C=Nc1ccccc1N2 (stereo not given)	?	-17%	9%	-8%	-6%	3%
Cc1c(Cl)cccc1NC(=S)Nc1ccc(S(=O)(=O)Nc2ncccn2)cc1	/	-21%	/	-16%	-1%	27%
O=C1c2ccccc2C(=O)C1c1ccc(Br)cc1	/	14%	-14%	-13%	-11%	-7%
COc1ccc(Cl)cc1-n1c(N)c(C(N)=O)sc1=S	-3%	79µM*	1%	12µM*	-2%	-13%
Clc1ccc(-c2csc(N3CCSCC3)n2)cc1	2%	-29%	-5%	24µM*	-4%	-2%
O=C1/C(=C\c2ccc(Br)cc2)SC(=S)N1NS(=O)(=O)c1ccccc1	-2%	-1%	2%	21µM*	-18%	4%
CCOc1ccc(OCCn2c(=S)[nH]c3ccccc32)cc1	0%	?	4%	13µM*	-6%	-7%
CCN1CCN(S(=O)(=O)c2c(C)[nH]c(C)c2C(=O)N2CCCCC2)CC1	-1%	25%	4%	-9%	-2%	-4%
SMILES	PKM2 act	VDR inhibitor	Mito fusion yeast	PLK1 PBD block	GCN5L2 inh	GLS inh
Cc1ccc(-n2nc3c(c2NC(=O)c2cccs2)CSC3)cc1	1%	9%	-3%	-7%	3.5µM*	24%
Cc1ccc(S(=O)(=O)/N=c2\ccc(Cl)cn2C(F)F)cc1	25µM*	-23%	0%	-15%	-5%	-2%
O=C(NNc1cccc(Cl)c1)c1cccnc1Cl	4%	-4%	22µM*	5%	-1%	2%
Cc1ccc(CSc2ncc(Cl)c(C(=O)Nc3nnc(C)s3)n2)cc1	/	5%	/	/	-3%	-1%
Cc1nn(C)c(C)c1S(=O)(=O)N1CCC(C(=O)NC2CCCc3ccccc32)CC1 (stereo not given)	5%	-15%	-1%	27µM*	-1%	3%
Cc1ccc(C)c(NC(=S)c2ccc3ccccc3n2)c1	3%	-12%	1%	3%	-6%	1%
CCc1ccc(C(=O)COC(=O)C2=NN(c3ccccc3)C(=O)CC2)cc1	/	-3%	/	2%	1%	-6%
CC1=C(C(=O)OC2CCCC2)C(c2ccc(F)cc2F)CC(=O)N1 (stereo not given)	/	-2%	/	/	-6%	8%
Cn1cnnc1SCC(=O)Nc1ncc([N+](=O)[O-])s1	/	-17%	/	?	-28%	149%
Cc1cccc(CN2CCc3nc(N4CCN(c5ccccn5)CC4)ncc3C2)c1	/	8%	/	/	22%	-5%
CCOC(=O)Cn1c(=O)c2c(nc(Br)n2Cc2ccccc2Cl)n(C)c1=O	-22%	4%	11%	-1%	0%	9%
COc1ccc(C(=O)Oc2ccc3ccc(=O)oc3c2)cc1	/	2%	4%	1%	7%	-8%
CN(C)Cc1ccccc1Sc1ccc2c(c1)CCCC2	/	-4%	/	-14%	/	0%
O=C(/C=C/c1ccccc1Cl)Nc1cccc(S(=O)(=O)NC2=NCCCCC2)c1	-4%	-9%	-1%	-8%	-7%	-2%
CC1=NNC(=O)C1C(c1ccc(Cl)cc1)C(C#N)C#N (stereo not given)	1%	79µM*	-1%	21µM*	-1%	?
CCc1nc2ccc(C(=O)NCCCN(C)C)cn2c1N(C)CCCc1ccccc1	/	/	/	-8%	/	56%
CCCCOC(=O)C(C)Nc1n[nH]c(=S)[nH]c1=O (stereo not given)	0%	-15%	-2%	27µM*	-4%	-20%
COCCn1c(N)c(N(Cc2ccccc2)C(=O)CSCC(=O)Nc2ccc(OC)cc2)c(=O)[nH]c1=O	/	-8%	-2%	-2%	1%	-4%
Cc1ccc(NC(=O)CN(C)C(=O)CSc2nncn2C)cc1	-19%	9%	-3%	-1%	-6%	2%
COC(=O)/C=C1\SC(N2CCOCC2)=C(c2ccc(OC)cc2)C1=O	-19%	?	8%	15µM*	?	3%
CC(C)(C)NC(=O)NC(=O)CN1CCCc2ccccc21	0%	11%	15%	0%	-8%	-10%
